# This is part of a sample that, as a whole, favours compounds with a hit. Of some 83,000 tested, about 20% had one in any assay.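 The test compound was applied at a single concentration to cells in 96-well plates for 48 hours, and percent growth was recorded.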 Values without a mark were called inactive. Activity calls are given as the source filed them.
# Tested on: HOP-92 NSCLC
# Experiment: NCI-60 one-dose screen, 48 h (100 = growth as untreated, 0 = no growth, -100 = all killed)
# Settings: 10 µM
# Experimental: Growth inhibition of the HOP-92 human Non-Small Cell Lung tumor cell line is measured as a screen for anti-cancer activity. Cells are grown in 96 well plates and exposed to the test compound for 48 hours. Compounds are tested at a single concentration, which is 10^-5 M for most compounds. The reported endpoint is percent growth (GI% or GIPRCNT), where numbers from 0 - 100% represent growth inhibition, and numbers from -100% - 0 represent cell death. For example, a value of 40 represents 60% growth inhibition. A value of 0 means no net growth occurred over the course of the experiment. A value of -40 indicates 40% of cells at the beginning of the experiment died by the end of the experiment. A value of -100 means all cells are dead at the end of the experiment.
# NCI-60 Human Tumor Cell Lines Screen was performed using the standard one-dose NCI protocol, which is described in more detail at https://dtp.cancer.gov/discovery_development/nci-60/default.htm.
# Compounds with GIPRCNT values below 10 were considered active. Activity score was based on GIPRCNT using the following formula: […]
# Score is 0 for GIPRCNT values of 100 or above, 50 for GIPRCNT values of 0, and 100 for GIPRCNT values of -100.
row,Compound,growth
1,CC([C@H]1CC=C2C3CCC4=C[C@@H](N(C)C)CC[C@]4(C)C3CC[C@@]21C)N(C)C (stereo not given in full),70.2%
2,CC(=O)c1nn(-c2ccc(C)cc2)cc1C(=O)c1cc2c(ccc3ccccc32)oc1=O,77.6%
3,COc1cc(NC(C)CCCN)c2nccc(C)c2c1OC (stereo not given),47.9%
4,CCN(CC)CCCC(C)Nc1c(C)cnc2cc(Cl)c(C)cc12 (stereo not given),70.4%
5,Oc1ccccc1\C=N/N=C/C=C/c1ccccc1,103%
6,Cc1nnc(-c2cc3c(ccc4ccccc43)oc2=O)c2cn(-c3ccc(Cl)cc3)nc12,85.9%
7,COc1ccccc1Cn1cc2c(c1)-c1oncc1CC2,80.3%
8,CCc1ccc(C(=Nc2ccc(N(C)C(=O)CN3CCN(C)CC3)cc2)c2c(O)[nH]c3ccc(C(=O)OC)cc23)cc1,-70.7% (active)
9,O=C(N/N=C/c1ccccc1Cl)c1cccc2ccccc12,94.8%
10,C#CCCCCCCC[C@@H]1OC(=O)[C@H]([C@@H](C)CC)NC(=O)[C@@H]([C@@H](C)CC)NC(=O)CC(=O)[C@@H]1C,77.3%
11,CCCC(=O)Nc1ccccc1C(=O)O,95.7%
12,CCOC(=O)C1=NN(c2ccccc2)C2=NC(=O)/C(=C\c3cn(-c4ccccc4)nc3-c3cc4ccccc4o3)C(=O)N12,63.5%
13,COC1(OC)N=C(N)C2(C#N)C3(C(=O)Nc4ccccc43)C12C#N (stereo not given),73%
14,C/C(=N\Nc1cccc(Cl)n1)c1ccccn1,40.5%
15,CC1=C[C@@H]2c3c(c(O)c(O)c4oc5cc(O)cc(O)c5c(=O)c34)[C@@H](c3cc(O)c(O)c4oc5cc(O)cc(O)c5c(=O)c34)[C@@H]2C(C)(C)C1,-15% (active)
16,CCOC(=O)c1c2c(cn1Cc1ccccc1)-c1oncc1CC2,61.8%
17,O=C(Cc1ccccc1[N+](=O)[O-])c1ccc2c(c1)OCO2,82%
18,O=C(O)c1occ(Cl)c1Cl,95.3%
19,CCOC(=O)C1=C(C(F)(F)F)NC(=O)NC1CN1C(=O)c2ccccc2C1=O (stereo not given),60.8%
20,Cc1ccc(C(=O)Nc2ccc(CN3CCN(C)CC3)c(C(F)(F)F)c2)cc1C#Cc1cnc(N)c2ccc(C#N)cc12,13.7%

row,Compound,growth
1,Oc1ccc([S+](c2ccc(O)cc2)c2ccc(O)cc2)cc1,92.2%
2,O=C(Nn1cnc2ccccc21)N1CCCC1,74.1%
3,C=C(C)[C@@H]1CC[C@]2(COC(=O)c3ccccc3C(=O)O)CC[C@]3(C)[C@H](CC[C@@H]4[C@@]5(C)CCCNC(C)(C)[C@@H]5CC[C@]43C)[C@@H]12,86.1%
4,CCC(C)C1NC(=O)C(CC(C)C)NC(=O)C(C)NC(=O)C(C(C)C)NC(=O)C(CCCCN)NC(=O)C(CC(C)C)NC(=O)C(C(C)C)NC(=O)[C@H](C)NC(=O)C(C(C)CC)NC(=O)C(CCCN=C(N)N)NC(=O)C(CCCCN)NC(=O)C(CCCN=C(N)N)NC(=O)C(CCCCN)NC(=O)C([C@H](C)CC)NC(=O)C(CCCCN)NC1=O (stereo not given in full),-21.8% (active)
5,COc1ccc(Cn2cc3c(c2-c2ccccc2)CCc2cnoc2-3)cc1N,64.1%
6,CC(=O)OC1CC2C3CCC4C[C@@H](NC(=O)C=C(C)C)CC[C@]4(C)C3CC[C@]2(C)[C@H]1C(C)N(C)C (stereo not given in full),-36.2% (active)
7,COc1cc2ncnc(-n3ncc4cc(NC(=O)Nc5ccc(Cl)c(C)c5)ccc43)c2cc1OC,93.7%
8,CC[C@H](Nc1ncnc2nc[nH]c12)c1nc2cccc(NCc3ccc(C(=O)NO)nc3)c2c(=O)n1-c1ccccc1,23.2%
9,N=C(N)c1ccc(-c2ccc(-c3cc(Cl)cc(Cl)c3)s2)cc1,-77.1% (active)
10,COC(=O)c1ccc2[nH]c(O)c(C(=Nc3ccc(N(C)C(=O)CN4CCN(C)CC4)cc3)c3ccc(CCO)cc3)c2c1,66.6%
11,CC(=O)OCC(=O)[C@@]1(O)[C@H](C)C[C@H]2[C@@H]3C=C(C)C4=Cc5c(cnn5-c5ccc(F)cc5)C[C@]4(C)[C@H]3[C@@H](O)C[C@@]21C,24.4%
12,Nc1cc(N)c2nc(NCCc3ccc(Cl)c(Cl)c3)cnc2c1,-54.9% (active)
13,CC(=O)/C(=C/c1ccc(-c2ccccc2)cc1)C(=O)c1ccccc1,89.9%
14,COc1ccc(OC)c(Cn2cc3c(c2-c2ccccc2)CCc2cnoc2-3)c1,59.8%
15,CCCCCCCCCC[N+](C)(C)C,-24.5% (active)
16,COc1cc(OC)cc(-c2ccc(-c3ccc(C(=N)N)cc3)s2)c1,-80.6% (active)
17,CC[C@H](Nc1ncnc2nc[nH]c12)c1nc2cccc(NCc3ccc(C(=O)NO)o3)c2c(=O)n1-c1ccccc1,82.6%
18,COc1ccc(-c2cc(C#N)c(NNC(C)=O)[nH]2)cc1,178%
19,COc1ccc(C(=O)c2no[n+]([O-])c2C(=O)c2ccc(OC)cc2)cc1,-73.5% (active)
20,COc1ccc(NC(=O)/C=C(C)/C=C/C=C(C)/C=C/C2=C(C)CCCC2(C)C)cc1,62%

# Reference: PubChem BioAssay (NCI)
